This note sets out measurements from PubChem BioAssay (NCI).

SMILES strings stand for the structures. The panel holds about 83,000 compounds, 20% with a hit somewhere; the sample as a whole holds those more often.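 Single-dose data. Exposure time 48 hours. Values below 10 considered active.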 A number with no mark means an inactive call. Activity calls are given as the source filed them.

Assay in all cases: NCI-60 one-dose screen, 48 h (100 = growth as untreated, 0 = no growth, -100 = all killed)
The subject of one experiment is HCT-15 colon. Conditions: 10 µM unless noted.
For another experiment, the system named is HT29 colon. To be noted: 10 µM unless noted.
For a further experiment, the system named is SNB-75 CNS. Conditions: 10 µM unless noted.
A further experiment deals with SNB-19 CNS. Conditions: 10 µM unless noted.
Another experiment relates to U251 CNS. Conditions: 10 µM unless noted.
In the next experiment the test system is PC-3 prostate. Conditions: 10 µM unless noted.
A further experiment concerns SK-MEL-5 melanoma. Conditions: 10 µM unless noted.
In another experiment the test system is UACC-62 melanoma. Conditions: 10 µM unless noted.
A further experiment relates to LOX IMVI melanoma. To be noted: 10 µM unless noted.
The test system of another experiment is SK-MEL-28 melanoma. Conditions: 10 µM unless noted.
The next experiment has as its system SK-MEL-2 melanoma. To be noted: 10 µM unless noted.
A further experiment deals with EKVX NSCLC. Conditions: 10 µM.
A further experiment relates to SN12C renal. To be noted: 10 µM unless noted.
The test system of another experiment is UO-31 renal. To be noted: 10 µM unless noted.
The test system of the next experiment is TK-10 renal. Conditions: 10 µM unless noted.
Another experiment deals with ACHN renal. To be noted: 10 µM unless noted.
The next experiment deals with CAKI-1 renal. Conditions: 10 µM unless noted.
In the next experiment the test system is A498 renal. Conditions: 10 µM unless noted.
The next experiment has as its system CCRF-CEM leukemia. Conditions: 10 µM.
The subject of a further experiment is MOLT-4 leukemia. Conditions: 10 µM unless noted.

As for `COC(=O)c1ccc2[nH]c(O)c(C(=Nc3ccc(N(C)C(=O)CN4CCN(C)CC4)cc3)c3ccc(OC)cc3)c2c1`, the growth with HCT-15 colon was 10.4%; in the experiment on HT29 colon it was 20%; in the experiment with SNB-75 CNS, 6.7% (active); in the experiment with SNB-19 CNS it was 32.4%; with U251 CNS it was 19%; with PC-3 prostate, 28.7%. Further, the growth is 28.5% in the experiment with SK-MEL-5 melanoma; 39.2% in the experiment on UACC-62 melanoma; 16.1% with LOX IMVI melanoma; 32.8% in the experiment on SK-MEL-28 melanoma; 16.9% with SK-MEL-2 melanoma; 45.7% in the experiment with EKVX NSCLC. Besides, the growth with SN12C renal was 17%; in the experiment on UO-31 renal, 14.3%; in the experiment on TK-10 renal it was 27.6%; in the experiment with ACHN renal it was 14.9%; in the experiment with CAKI-1 renal, 5.5% (active); with A498 renal it was -16.6% (active). Further, the growth with CCRF-CEM leukemia was 6.43% (active); with MOLT-4 leukemia it was 2.57% (active).
Consider `O=C1C(Cl)=C(SC2=NCCN2)C(=O)c2ccccc21`, for which the growth was 83.3% in the experiment with HCT-15 colon; 102% in the experiment with HT29 colon; 153% with SNB-75 CNS; 92.3% with SNB-19 CNS; 63.9% in the experiment on U251 CNS; 64.5% in the experiment on PC-3 prostate. Moreover, the growth in the experiment on SK-MEL-5 melanoma is -29.6% (active); in the experiment with UACC-62 melanoma, 74.3%; in the experiment with LOX IMVI melanoma it was 18%; in the experiment with SK-MEL-28 melanoma, 78.9%; in the experiment with SK-MEL-2 melanoma it was 66.7%; with EKVX NSCLC it was 94.4%. Moreover, the growth in the experiment on SN12C renal was 74%; in the experiment with UO-31 renal it was 48.3%; in the experiment on TK-10 renal it was 173%; with ACHN renal, 83.5%; in the experiment with CAKI-1 renal it was 93.9%; in the experiment with A498 renal it was 119%. Further, the results for the growth with CCRF-CEM leukemia and in the experiment with MOLT-4 leukemia were 61.7% and 68.9%, respectively.
Regarding `Cc1ccc(C(=O)Nc2ccc(CN3CCN(C)CC3)c(C(F)(F)F)c2)cc1C#Cc1cnc(N)c2ccc(F)cc12`, the growth in the experiment on HCT-15 colon was -93.4% (active); with HT29 colon it was -85% (active); with SNB-75 CNS it was -70.4% (active); in the experiment with SNB-19 CNS, -99.1% (active); in the experiment on U251 CNS, -89.2% (active); with PC-3 prostate it was -82.7% (active). Also, the growth in the experiment with SK-MEL-5 melanoma was -96% (active); with UACC-62 melanoma, -83.9% (active); with LOX IMVI melanoma, -91.4% (active); with SK-MEL-28 melanoma it was -96.2% (active); in the experiment with SK-MEL-2 melanoma it was -56.2% (active); in the experiment with EKVX NSCLC, -92.2% (active). For the same compound, the growth in the experiment with SN12C renal was -90.8% (active); in the experiment with UO-31 renal, -97.3% (active); in the experiment on TK-10 renal it was -84.5% (active); in the experiment on ACHN renal, -100% (active); in the experiment on CAKI-1 renal it was -58% (active); with A498 renal, -69.9% (active). In addition, the growth is -58.7% (active) in the experiment on CCRF-CEM leukemia and -67.1% (active) with MOLT-4 leukemia.
As for `COc1cc2c(c(OC)c1OC)C(=O)CC(c1cccc(C(=O)Nc3cccc(Br)c3)c1)O2` (stereo not given), the growth is 72.1% with HCT-15 colon; 82.3% in the experiment with HT29 colon; 75.4% in the experiment on SNB-75 CNS; 76.4% in the experiment with SNB-19 CNS; 81.8% in the experiment with U251 CNS; 59.1% in the experiment on PC-3 prostate. In addition, the growth with SK-MEL-5 melanoma is 72.9%; with UACC-62 melanoma it was 58.4%; in the experiment on LOX IMVI melanoma, 90%; with SK-MEL-28 melanoma it was 91.9%; in the experiment on SK-MEL-2 melanoma, 73.8%; with EKVX NSCLC, 85.1%. Besides, the growth with SN12C renal is 71.7%; in the experiment on UO-31 renal, 51.3%; in the experiment on TK-10 renal, 109%; in the experiment on ACHN renal, 89.1%; in the experiment with CAKI-1 renal it was 85.3%; in the experiment on A498 renal, 76%. For the same compound, the growth was 45% in the experiment on CCRF-CEM leukemia and 48.8% in the experiment with MOLT-4 leukemia.
As for `COc1ccc(Cn2cc3c(c2)-c2oncc2CC3)cc1OC`, the growth was 16.3% in the experiment on HCT-15 colon; 7.91% (active) with HT29 colon; 0.447% (active) with SNB-75 CNS; 42% in the experiment on SNB-19 CNS; 18.9% in the experiment with U251 CNS; 25.5% in the experiment on PC-3 prostate. Moreover, the growth in the experiment on SK-MEL-5 melanoma is 9.72% (active); with UACC-62 melanoma, 40.6%; in the experiment with LOX IMVI melanoma, 37.3%; in the experiment with SK-MEL-28 melanoma, 50.3%; with SK-MEL-2 melanoma, 43%; in the experiment on EKVX NSCLC it was 43.7%. Besides, the growth is 38.9% with SN12C renal; 44.1% in the experiment with UO-31 renal; 65.2% in the experiment with TK-10 renal; 44.3% in the experiment on ACHN renal; 21.9% in the experiment on CAKI-1 renal; 21.4% in the experiment on A498 renal. Also, the growth was 14.9% in the experiment on CCRF-CEM leukemia and 31% with MOLT-4 leukemia.
`NC(N)=Nc1ccc(/C=C2\C=Cc3ccccc32)cc1`: the growth in the experiment with HCT-15 colon was 68%; with HT29 colon, 36.1%; in the experiment with SNB-75 CNS, 52.7%; in the experiment with SNB-19 CNS it was 75.6%; with U251 CNS, 67.8%; in the experiment with PC-3 prostate it was 51.9%. Also, the growth in the experiment with SK-MEL-5 melanoma is 79.6%; with UACC-62 melanoma, 69%; in the experiment on LOX IMVI melanoma it was 40%; in the experiment with SK-MEL-28 melanoma, 91.6%; in the experiment on SK-MEL-2 melanoma it was 85.6%; in the experiment with EKVX NSCLC, 75.7%. For the same compound, the growth in the experiment on SN12C renal was 79.3%; in the experiment on UO-31 renal, 49.1%; in the experiment on TK-10 renal it was 78.1%; with ACHN renal, 67.8%; in the experiment on CAKI-1 renal it was 64.2%; in the experiment with A498 renal, 47.7%. Besides, the growth in the experiment on CCRF-CEM leukemia is 49.4%; in the experiment with MOLT-4 leukemia, 37.2%.
In the case of `O=C(Nc1cccc(Cn2c(=O)[nH]c3ccc(Oc4ncccn4)cc3c2=O)c1)c1cc(Cl)cc(Cl)c1`, the growth was 77.3% with HCT-15 colon; 47.4% in the experiment with HT29 colon; 42.6% in the experiment on SNB-75 CNS; 69.4% in the experiment on SNB-19 CNS; 51.1% in the experiment with U251 CNS; 64.5% with PC-3 prostate. The growth with SK-MEL-5 melanoma is 56.8%; in the experiment with UACC-62 melanoma it was 66.6%; in the experiment with LOX IMVI melanoma it was 86.3%; in the experiment with SK-MEL-28 melanoma, 60.7%; in the experiment with SK-MEL-2 melanoma, 55.1%; in the experiment with EKVX NSCLC, 72.3%. Further, the growth in the experiment on SN12C renal was 59.4%; with UO-31 renal, 65.6%; in the experiment on TK-10 renal, 71.5%; in the experiment on ACHN renal it was 19.8%; with CAKI-1 renal, 91%; in the experiment on A498 renal it was 85.3%. Besides, the figures for the growth in the experiment with CCRF-CEM leukemia and with MOLT-4 leukemia were 77.9% and 63.8%, respectively.
Consider `COc1cc2oc(-c3ccc(NC(=O)c4ccccc4)cc3)cc(=O)c2c(OC)c1OC`, for which the growth in the experiment on HCT-15 colon is 79.2%; with HT29 colon it was 84.3%; with SNB-75 CNS, 81%; with SNB-19 CNS, 75%; in the experiment with U251 CNS it was 90.5%; in the experiment with PC-3 prostate, 71.7%. In addition, the growth was 85.7% with SK-MEL-5 melanoma; 85.4% with UACC-62 melanoma; 92.5% with LOX IMVI melanoma; 93.3% with SK-MEL-28 melanoma; 92.1% in the experiment with SK-MEL-2 melanoma; 90.8% in the experiment with EKVX NSCLC. The growth in the experiment on SN12C renal was 83.7%; in the experiment on UO-31 renal, 88.7%; with TK-10 renal, 91.8%; with ACHN renal, 83.5%; with CAKI-1 renal, 96.8%; in the experiment on A498 renal, 90.9%. The growth in the experiment with CCRF-CEM leukemia was 82.2%; in the experiment with MOLT-4 leukemia, 92.2%.
